Only some compounds are listed: those with a hit (about 13% of all), similar ones and a draw of the others.
Pf growth 96h: P. falciparum growth inhibition at 96 hour, primary screen for plastid delayed-death inhibitors; P. falciparum luciferase reporter growth, 96 h; Potency, µM (highest dose often 28.7 µM), without a hit: top-dose activity change, negative = inhibition, hits mostly inhibitors; 320,000 tested, 6.9% active; AID 504834; also: potency is read from the fitted curve at half-maximal effect
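Plates of compound plus infected erythrocytes (2% hematocrit, 0.05% parasitemia final) incubate 96 hours, 37 C, 5% CO2. Detection reagent added; reduced luminescence from the parasites' luciferase reporter flags inhibition.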
HCMV inh: human cytomegalovirus inhibition. HFF cells, HCMV-luciferase reporter, 72 h; hits give low values. activity change, negative = inhibition, % at 57.5 µM. 410,000 tested, 4.5% active; in the data active = activity change below about -60%; inconclusive = no clear call, values can overlap the other calls; inactive = above about -39%
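Two-dose cell screen: HFF monolayers treated with compounds and infected with luciferase-expressing HCMV at 1 PFU/cell, 72 h at 37C, then lysed for luciferase measurement.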
HCV inh: inhibitors of hepatitis C virus infection | AID 651820 | Potency, µM (doses to about 41.8 µM), for inactives: top-dose activity change, negative = inhibition, hits mostly inhibitors | 340,000 tested, 3.4% active | Huh7.5.1 HCVcc-Cre infection, luciferase reporter, 44 h; also: potency is read from the fitted curve at half-maximal effect
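After 44 h co-culture of compound, cells and HCVcc-Cre (~0.5 moi), substrate is added for 15 min at room temperature and luciferase measured over 15 sec. Cells were seeded at 1,000/well and pre-cultured 4 h.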
Pf growth 48h: P. falciparum growth inhibition at 48 hours (one generation); P. falciparum luciferase growth in erythrocytes, 48 h; Potency, µM (series often up to 28.7 µM), inactives show at the top dose activity change, negative = inhibition, most hits filed as inhibitors; 310,000 tested, 5.9% active; also: potency is read from the fitted curve at half-maximal effect
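Erythrocytes infected with P. falciparum carrying an integrated firefly luciferase reporter (2% hematocrit, 0.1% parasitemia final) were exposed to compounds in RPMI 1640 with 0.5% Albumax at 37 C, 5% CO2. Growth inhibition was scored as reduced luminescence.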
An asterisk follows results filed as active; u = inconclusive; x = not tested or not shown; [ ] = another dose, or the depositor's remark. Unless noted, calls follow the shape of the dose curve; as a rule, active = well fitted inhibition curve with a large enough effect; inconclusive = small, poorly fitted or top-dose-only effect, or another doubt; inactive = no such curve, though single readings can be large or run the other way. % is scaled to controls: 0 for no effect and ±100 for the full control effect.

SMILES	Pf growth 96h	HCMV inh	HCV inh	Pf growth 48h
CCCSCCCNC(=O)c1ccc(Cn2c(=O)c3cccn3c3cccnc32)cc1	x	-15	x	x
CCc1nc2ccc(C(=O)Nc3cccc(NS(C)(=O)=O)c3)cn2c1N(CCC(C)C)CCN(C)C	x	-14	x	x
Fc1ccc(-c2nnc3ccc(N4CCCC4)nn23)cc1	-14%	-38	-8%	-3%
CC(C)(C)[C@@H]1C=C(C(=O)Nc2ccccc2)O[C@H](OCc2ccc(CO)cc2)C1	8.3µM*	8	-27%	u
CCc1ccc(CN(Cc2cn[nH]c2-c2ccc(OC)cc2)C(=O)Nc2cc(Cl)ccc2OC)cc1	x	-35	x	x
Cc1ccccc1-c1ccc(C(=O)Nc2cccc(F)c2)o1	-61%	58	-27%[8.37 µM]	-16%
O=C(Oc1ccc(F)cc1)c1cccnc1	u	-4	2%	-22%
CC(=O)Nc1c(Cl)cc2c(c1Cl)Cc1ccccc1-2	x	-10	u	x
COc1ccc(NC(=O)COc2ccc(/C=N/n3c(C)nnc3C)cc2OC)cc1	12µM*	68	6%	x
CCOc1ccc(Nc2cc(C)nc3nncn23)cc1	x	-25	x	x
COc1ccc(/C=C/S(=O)(=O)NCc2ccccc2)cc1OC	39%	-39	9%	12µM*
CCCOc1ccc(C2c3c(-c4ccccc4O)n[nH]c3C(=O)N2Cc2ccncc2)cc1OCC (stereo unspecified)	x	17	x	x
CC(Oc1ccc(F)cc1)C(=O)Nc1cc(S(=O)(=O)N2CCOCC2)ccc1N1CCCCC1 (stereo unspecified)	3.3µM*	-8	u	4.7µM*
CCN(CC)CCNc1ccnc2cc(Cl)ccc12	1%	0	5.6µM*	0.074µM*
C/C(=N/O)c1ccc2c(c1)OCCOCCOc1cc(/C(C)=N/O)ccc1OCCOCCO2	13µM*	-14	-23%	u
CC1CCc2nn(CC(=O)N3CCc4ccccc43)cc2C1 (stereo unspecified)	10µM*	44	12%	x
CC(C)c1nc(N2CCOCC2)c(C#N)c2c1CCCC2	x	u	7.1µM*	-23%
CN(C)c1ccc(C=NNc2nc3c([nH]2)c(=O)n(C)c(=O)n3C)cc1	x	-24	5%	x
Cc1ccc(S(=O)(=O)NCCc2csc3nc(-c4ccccc4C)nn23)cc1	x	-3	x	x
CCOc1ccccc1-n1c(SCC(=O)NC(C)(C)C)nnc1-c1ccoc1C	u	-24	18%	13µM*
O=C1NC[C@H](CCCCN2C[C@H](Cc3ccccc3)N(Cc3ccccc3)C(=O)C2=O)N(CCc2ccccc2)C1=O	x	-18	x	x
CCOC(=O)CN(C(=O)COc1nc(-c2ccccc2)cc(C)c1C#N)c1ccccc1C	u	12	u	13µM*
CCC(C)c1ccc(OCC(=O)Nc2ccc(-c3nc4ncccc4o3)cc2)cc1 (stereo unspecified)	x	50	x	x
COc1ccccc1Cn1c(C2CC(=O)N(c3ccccc3OC)C2)nc2ccccc21 (stereo unspecified)	x	-11	x	x
CC(C)N1CCc2c(sc(NC(=O)CCS(=O)(=O)c3ccccc3)c2C(N)=O)C1	u	-111*	-11%	u
SMILES	Pf growth 96h	HCMV inh	HCV inh	Pf growth 48h
CC(Sc1ccccc1)C(=O)N1CCN(S(=O)(=O)c2ccccc2)CC1 (stereo unspecified)	-43%	-63*	26%	16%
NC(=O)N/N=C/c1ccc(-c2ccc([N+](=O)[O-])cc2)o1	-26%	3	10%	53%
OC(c1cccc(Cl)c1)c1nc(-c2ccc(F)c(Cl)c2)cs1 (stereo unspecified)	x	-8	x	x
c1ccc(Nc2nc(Nc3ccccc3)nc(N3CCNCC3)n2)cc1	9.3µM*	29	-26%	u
Cc1ccc(CNC(=O)c2nccnc2C(=O)O)cc1	4.7µM*	-16	6%	3%
Cc1ccc(S(=O)(=O)Cc2nnnn2-c2ccccc2)cc1	6.6µM*	20	6%	-4%
Cc1ccc(C)c(NC(=S)NC(NC(=O)OCc2ccccc2)C(Cl)(Cl)Cl)c1 (stereo unspecified)	9.3µM*	-24	u	u
Cc1cc(C)c(S(=O)(=O)N2CCN(C(=O)c3c(C)nn(-c4ccccc4)c3Cl)CC2)c(C)c1	x	-72*	u	x
O=C(NCCCN1CCN(c2cccc(Cl)c2)CC1)c1sc2ncccc2c1-n1cccc1	x	48	x	x
COc1ccc(OC)c(-c2csc(NC(=O)CSc3ccc(Br)cc3)n2)c1	u	-15	u	7%
O=C(Nc1c(Cl)ccc2nsnc12)c1ccc([N+](=O)[O-])o1	u	-106*	u	u
CC#CCCC(=O)N1C=Cc2ccccc2C1C#N (stereo unspecified)	0%	-1	-6%	2.3µM*
COc1ccc(CNc2oc(-c3ccc(COc4ccc(Cl)cc4)o3)nc2C#N)cc1	x	0	x	x
COc1cc(OC)cc(C(=O)NC(C(=O)NCCN(C)C)C23CC4CC(CC(C4)C2)C3)c1 (stereo unspecified)	2%[5.75 µM]	18	10µM*	u
O=C(Nc1ccc(Cc2ccc(NC(=O)C3CC3)cc2)cc1)C1CC1	31%	-23	1%	-7%
CCNC(=O)C1CCN(Cc2cc3ccccc3n2Cc2ccc(C)cc2)CC1	x	-7	x	x
O=C(Cn1c(=O)n(-c2ccc(F)c(Cl)c2)c(=O)c2sc3ccccc3c21)NC1CCCC1	x	8	x	x
COc1ccc(C2OC(CCc3ccccc3)CC3=C2C(=O)OC(C)(C)O3)cc1 (stereo unspecified)	x	4	x	x
COc1ccc(C(CC(=O)Nc2cc(OC)c(OC)c(OC)c2)N2Cc3ccccc3C2=O)cc1 (stereo unspecified)	x	-6	x	x
O=C(Nc1cccc(-c2cn3cccnc3n2)c1)c1ccco1	u	14	-19%	-15%
CC[C@H](C)[C@H](NC(=O)c1ccc(Cl)cc1)C(=O)OCC(=O)c1ccc2c(c1)NC(=O)CO2	5%	-87*	u	x
Cn1cc(C(=O)NC2CCCCC2)c(=O)c2cc(S(=O)(=O)N3CCCC3)ccc21	8.3µM*	-26	3%	-22%
O=C(Nc1ccccc1)c1ccccc1Oc1ccc(C(F)(F)F)cc1[N+](=O)[O-]	17%	u	9%	-14%
CCC1COC(c2cccn2Cc2ccccc2Cl)=N1 (stereo unspecified)	12µM*	-6	1%	9%
COc1ccc(/C=N/Nc2nc(Nc3ccccc3)nc(N3CCCCC3)n2)c(OC)c1	-104%	u	-5%	u
O=[N+]([O-])c1cc(CSC2=NCCN2)ccc1O	24%	-15	14%	3%
Cc1cc(-c2csc(N)n2)c(C)n1C	10µM*	-7	-21%	x
Cc1ccc(C(=O)NCC(c2ccco2)N2CCCCC2)s1 (stereo unspecified)	u	-2	6%	u
CCOc1ccc(CCNC(=O)c2ccc3c(c2)N(Cc2ccccc2)C(=O)c2ccccc2S3=O)cc1OCC (stereo unspecified)	x	-32	x	x

Bioassay records as filed in PubChem BioAssay.
